Results with a measured potency or affinity are listed apart. Active and inactive are the calls of the source. How the calls were made is not given here.
Assay: cytotoxicity in HEK293 cells, dose response, cytotoxicity control, cell-based, plate reader, cherry-pick (AID 651899);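 further: cells exposed to compound for 48 hours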

| SMILES | outcome |
| --- | --- |
| Cc1nc2nc(SCC(=O)N3CCC4(CC3)OCCO4)nn2c(C)c1Cc1ccccc1 | inactive |
| COc1cc2c3cc1Oc1cc(ccc1O)C[C@@H]1c4c(cc(OC)c(O)c4Oc4cccc(c4)C[C@@H]3N(C)CC2)CC[N+]1(C)C | inactive |
| O=c1[nH]c(N2CCN(Cc3ccc4c(c3)OCO4)CC2)nc2c1CCC2 | inactive |
| O=[N+]([O-])c1ccc(C[n+]2c(-c3ccccc3)cc(-c3ccccc3)cc2-c2ccccc2)cc1 | inactive |
| CCc1nc2ccc(Br)cc2c(=O)n1-c1ccccc1C(F)(F)F | inactive |
| COc1ccc2c(c1)c(C(=O)CN1CCC3(CC1)OCCO3)c(C)n2Cc1ccccc1 | inactive |
| CC(=O)N1CCN(c2ccc([N+](=O)[O-])cc2C=C2C(=O)NC(=O)NC2=O)CC1 | inactive |

Source: PubChem BioAssay AID651899 (Broad Institute, 2012)
